An excerpt weighted towards active compounds, which were near 1.9% of everything screened.
APP transl inh: APP translation inhibition; SH-SY5Y APP 5'UTR-luciferase reporter, luminescence; inhibition, % at 2 µM; actives 0.82% (n = 190,000); AID 1285;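 active = inhibition above a set limit, derived from the sample mean plus 3 SD, cut at about 45% in these data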
BaF3 tox: reduces parental Ba/F3 cell viability, JAK2V617F counter-screen. inhibition, % at 5.6 µM. actives 1.1% (n = 220,000). CellTiter-Glo ATP luminescence;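 active = inhibition above a per-campaign cutoff, the mean inhibition of all tested compounds plus 3 SD, cut at about 27% in these data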
IEC-6 cytotox: kills IEC-6 intestinal cells in KLF5 counter-screen; IEC-6 cytotoxicity, luminescence viability; inhibition, % at 5 µM; actives 0.78% (n = 290,000); AID 1825; in the data active = inhibition above about 22%
Ba/F3 V617F tox: reduce viability of Ba/F3 cells dependent on JAK2V617F; Ba/F3 EpoR-JAK2V617F viability, ATP luminescence; inhibition, % at 5.6 µM; actives 1.1% (n = 220,000);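 active = inhibition above the campaign mean plus 3 SD over all tested compounds, cut at about 24% in these data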;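 note: cytokine-independent growth of Ba/F3 cells driven by EpoR plus mutant JAK2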
KLF5 inh: inhibitors of KLF5 expression; DLD-1 KLF5 promoter-luciferase reporter, luminescence; inhibition, % at 5 µM; actives 0.23% (n = 290,000);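 active = inhibition above a per-plate limit of that plate's mean compound inhibition plus 3 SD, cut at about 60% in these data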;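 note: higher means less KLF5 promoter-driven luciferase light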
Hits are given with their value.

Screening OC(COCc1ccc2c(c1)OCO2)CN1CCN(Cc2ccccc2)CC1 (stereo unspecified) returned APP transl inh 51, BaF3 tox inactive, IEC-6 cytotox inactive, Ba/F3 V617F tox inactive and KLF5 inh inactive.
`O=C(NC(=O)c1ccccc1)OCCN1C(=O)c2ccccc2C1=O` gave APP transl inh inactive, BaF3 tox inactive, IEC-6 cytotox inactive, Ba/F3 V617F tox inactive and KLF5 inh inactive.
For Cc1c(NC(=O)c2cc3nc(-c4ccc(Br)cc4)cc(C(F)(F)F)n3n2)c(=O)n(-c2ccccc2)n1C the results were APP transl inh inactive, BaF3 tox 93.6, IEC-6 cytotox inactive, Ba/F3 V617F tox inactive and KLF5 inh inactive.
CCOc1ccc(C(C)C)cc1S(=O)(=O)N1CCN(C(=O)c2ccco2)CC1 was read as IEC-6 cytotox inactive and KLF5 inh inactive.
`CC(=O)Nc1ccc(C(=O)N/N=C/c2ccccc2OCc2ccccc2)cc1` gave APP transl inh inactive, BaF3 tox inactive, IEC-6 cytotox inactive, Ba/F3 V617F tox inactive and KLF5 inh inactive.
For Cc1nc2ccccc2n1CC(O)COC1CCCCC1 (stereo unspecified) the results were APP transl inh inactive, BaF3 tox inactive, IEC-6 cytotox inactive, Ba/F3 V617F tox inactive and KLF5 inh inactive.
Screening CCC(=O)Nc1ccc(NC(=S)Nc2ccccc2)cc1 returned APP transl inh inactive, BaF3 tox 58, IEC-6 cytotox inactive, Ba/F3 V617F tox inactive and KLF5 inh inactive.
For CCn1c(C)c(P(c2ccccc2)c2ccccc2)[n+]2ccccc12 the results were APP transl inh inactive, BaF3 tox 70, IEC-6 cytotox inactive, Ba/F3 V617F tox 69 and KLF5 inh inactive.
Screening Cc1ccc(C(=O)C[n+]2cc(-c3ccc(C)cc3)n3c2CCCCC3)cc1 returned APP transl inh inactive, BaF3 tox 89, IEC-6 cytotox inactive, Ba/F3 V617F tox 102 and KLF5 inh inactive.
For Oc1ccc2ccccc2c1N=Nc1ccccn1 the results were APP transl inh 83, BaF3 tox inactive, IEC-6 cytotox inactive, Ba/F3 V617F tox inactive and KLF5 inh inactive.
`O=C(CS(=O)(=O)Cc1ccccc1)NCc1ccccc1Cl` gave IEC-6 cytotox inactive and KLF5 inh inactive.
For Cc1ccccc1NC(=S)N/N=C/c1ccc(O)cc1O the results were BaF3 tox inactive, IEC-6 cytotox inactive, Ba/F3 V617F tox inactive and KLF5 inh inactive.
For CC(=O)c1cccc(NC(=O)C(C)OC(=O)Cc2n[nH]c(=O)c3ccccc23)c1 (stereo unspecified) the results were IEC-6 cytotox inactive and KLF5 inh inactive.
Screening CS(=O)(=O)N1CCCC(C(=O)NCCCN2CCC(Cc3ccccc3)CC2)C1 (stereo unspecified) returned APP transl inh inactive, BaF3 tox 96, IEC-6 cytotox inactive, Ba/F3 V617F tox inactive and KLF5 inh inactive.
For Cc1cc(C)c2c(n1)SCC(=O)N2CC(=O)Nc1cc(F)ccc1F the results were IEC-6 cytotox inactive and KLF5 inh inactive.
For CCCCC(CCC(=O)Nc1ccn(-c2ccccc2)n1)C(=O)O (stereo unspecified) the results were BaF3 tox 63, IEC-6 cytotox inactive, Ba/F3 V617F tox inactive and KLF5 inh inactive.
Screening Cc1ccc(NC(=S)N/N=C/c2cccn2Cc2ccccc2F)cc1 returned BaF3 tox inactive, IEC-6 cytotox inactive, Ba/F3 V617F tox inactive and KLF5 inh inactive.
COCCn1cnc2cc(C)c(C)cc21 was read as APP transl inh inactive, BaF3 tox 44, IEC-6 cytotox inactive, Ba/F3 V617F tox inactive and KLF5 inh inactive.
COc1ccc(OC)c(CNC(=O)C2CCC(=O)N(CCCN3CCCC3=O)C2)c1 (stereo unspecified) was read as IEC-6 cytotox inactive and KLF5 inh inactive.
For Cc1cccc(-c2nc(CS(=O)CC(=O)N3CC(C)CC(C)C3)c(C)o2)c1 (stereo unspecified) the results were IEC-6 cytotox inactive and KLF5 inh inactive.
For CCc1ccc(C(=O)NCc2ccc(Cl)cc2)cc1 the results were APP transl inh inactive, BaF3 tox inactive, IEC-6 cytotox inactive, Ba/F3 V617F tox inactive and KLF5 inh inactive.
`CC[n+]1c(/C=C/N(C)c2ccccc2)oc2ccc(Cl)cc21` gave APP transl inh inactive, BaF3 tox 59, IEC-6 cytotox inactive, Ba/F3 V617F tox 54 and KLF5 inh inactive.
For O=C(CCN1C(=O)c2ccccc2C1=O)OCN1C(=O)c2ccccc2C1=O the results were APP transl inh inactive, BaF3 tox inactive, IEC-6 cytotox inactive, Ba/F3 V617F tox inactive and KLF5 inh inactive.
Screening CC1(C)CC(N2CCCC2)=CC(=[N+]2CCCC2)C1 returned APP transl inh inactive, BaF3 tox 68.6, IEC-6 cytotox inactive, Ba/F3 V617F tox 79.2 and KLF5 inh inactive.
`CC1(C)Oc2ccc3ccc(=O)oc3c2/C(=C/NNC(N)=O)C1=O` gave IEC-6 cytotox inactive and KLF5 inh inactive.

Screens (PubChem BioAssay)
